From publication PMC7862700, “An all-to-all approach to the identification of sequence-specific readers for epigenetic DNA modifications on cytosine” come the findings set out here.

Common to all, as to assay: DAPPL (digital affinity profiling via proximity ligation, sequencing); 10 mM Tris-HCl pH 7.5, 50 mM NaCl, 1 mM DTT, 4% glycerol, room temperature, 30 min; GST-TFs on glutathione beads, 16-mer random dsDNA library, 0.1% formaldehyde crosslink after washing; high values mean tight binding
One assay has as its target T1, FLI1 (Homo sapiens, UniProt Q01543 1-452).
T1 sequence: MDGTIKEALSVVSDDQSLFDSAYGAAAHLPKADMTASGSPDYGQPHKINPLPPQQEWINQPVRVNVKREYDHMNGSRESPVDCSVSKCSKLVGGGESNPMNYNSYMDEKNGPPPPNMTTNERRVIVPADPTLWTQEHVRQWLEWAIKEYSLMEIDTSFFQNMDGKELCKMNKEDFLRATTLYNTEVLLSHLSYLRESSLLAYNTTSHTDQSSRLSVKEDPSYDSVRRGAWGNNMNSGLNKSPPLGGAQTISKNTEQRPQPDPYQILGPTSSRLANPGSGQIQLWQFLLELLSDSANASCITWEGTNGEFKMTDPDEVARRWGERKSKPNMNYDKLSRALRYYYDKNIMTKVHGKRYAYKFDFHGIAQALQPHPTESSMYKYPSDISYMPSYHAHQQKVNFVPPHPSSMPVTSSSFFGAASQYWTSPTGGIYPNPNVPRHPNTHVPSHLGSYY
Particulars: protein: recombinant; tags: N-terminal GST; dsDNA, one strand shown. In short, it runs like this:
(§1)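 In yeast, human transcription factors were expressed with a GST fusion, then pulled down on glutathione beads and given DNA barcodes. Pooled with a tag-only sample, they were exposed to 200 nmole of a 16-mer random double-stranded DNA library (Tris/NaCl/DTT/glycerol buffer, room temperature, 30 min), washed, crosslinked with 0.1% formaldehyde, proximity-ligated using BsaI/T4 ligase for 1 h at 37 °C, PCR-amplified and read on an Illumina NextSeq500. Each hexamer's frequency of reads for a factor, divided by the matching frequency for the tag-only sample, gives the binding signal.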

In another assay the target is T2, ELK1 (Homo sapiens, UniProt P19419 1-428).
T2 sequence: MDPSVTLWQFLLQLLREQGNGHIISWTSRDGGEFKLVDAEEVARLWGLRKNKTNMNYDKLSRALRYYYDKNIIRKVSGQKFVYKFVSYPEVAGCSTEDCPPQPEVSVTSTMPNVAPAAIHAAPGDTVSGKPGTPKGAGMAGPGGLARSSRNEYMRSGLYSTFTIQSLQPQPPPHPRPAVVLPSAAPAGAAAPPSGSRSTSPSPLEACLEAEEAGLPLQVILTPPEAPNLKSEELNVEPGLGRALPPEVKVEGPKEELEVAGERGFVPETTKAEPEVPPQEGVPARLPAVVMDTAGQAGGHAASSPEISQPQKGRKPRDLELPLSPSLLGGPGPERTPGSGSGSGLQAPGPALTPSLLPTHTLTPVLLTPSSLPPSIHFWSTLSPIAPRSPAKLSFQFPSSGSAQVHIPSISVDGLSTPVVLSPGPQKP
Particulars: protein: recombinant; tags: N-terminal GST; dsDNA, one strand shown. The procedure, abridged:
as §1

The next assay has as its target T3, GABPA (Homo sapiens, UniProt Q06546 1-454).
T3 sequence: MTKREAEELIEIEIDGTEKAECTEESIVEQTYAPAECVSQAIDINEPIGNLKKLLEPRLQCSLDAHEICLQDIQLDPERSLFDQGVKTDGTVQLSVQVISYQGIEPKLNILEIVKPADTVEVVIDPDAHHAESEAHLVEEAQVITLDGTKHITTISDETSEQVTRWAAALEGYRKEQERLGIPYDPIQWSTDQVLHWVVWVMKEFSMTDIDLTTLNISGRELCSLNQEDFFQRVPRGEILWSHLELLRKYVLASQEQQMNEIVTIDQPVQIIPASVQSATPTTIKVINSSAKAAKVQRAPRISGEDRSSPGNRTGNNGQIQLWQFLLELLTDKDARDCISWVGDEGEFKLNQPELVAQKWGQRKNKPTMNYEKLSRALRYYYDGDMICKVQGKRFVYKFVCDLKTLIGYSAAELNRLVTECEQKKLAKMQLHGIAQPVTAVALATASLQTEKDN
Particulars: protein: recombinant; tags: N-terminal GST; dsDNA, one strand shown. The procedure, abridged: as §1

The target of the next assay is T4, ERG (Homo sapiens, UniProt P11308 1-479).
T4 sequence: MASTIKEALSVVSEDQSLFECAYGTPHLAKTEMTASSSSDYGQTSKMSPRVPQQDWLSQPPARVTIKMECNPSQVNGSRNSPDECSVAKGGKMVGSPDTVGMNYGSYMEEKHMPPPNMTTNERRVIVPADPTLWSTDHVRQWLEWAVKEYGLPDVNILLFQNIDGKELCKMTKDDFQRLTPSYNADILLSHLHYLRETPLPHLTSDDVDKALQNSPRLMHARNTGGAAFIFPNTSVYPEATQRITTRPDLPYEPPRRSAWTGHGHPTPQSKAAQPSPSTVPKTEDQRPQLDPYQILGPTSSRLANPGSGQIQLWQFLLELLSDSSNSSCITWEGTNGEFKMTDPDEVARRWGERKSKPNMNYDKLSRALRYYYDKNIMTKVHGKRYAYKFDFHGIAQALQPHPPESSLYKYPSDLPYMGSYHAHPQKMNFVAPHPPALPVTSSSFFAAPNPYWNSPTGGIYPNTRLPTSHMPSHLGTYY
Particulars: protein: recombinant; tags: N-terminal GST; dsDNA, one strand shown. In short, it runs like this: as §1

A further assay has as its target ELF1 (Homo sapiens, UniProt P32519 1-619). Particulars: protein: recombinant; tags: N-terminal GST; dsDNA, one strand shown. In short, it runs like this:
as §1

The target in another assay is T5, EHF (Homo sapiens, UniProt Q9NZC4 1-300).
T5 sequence: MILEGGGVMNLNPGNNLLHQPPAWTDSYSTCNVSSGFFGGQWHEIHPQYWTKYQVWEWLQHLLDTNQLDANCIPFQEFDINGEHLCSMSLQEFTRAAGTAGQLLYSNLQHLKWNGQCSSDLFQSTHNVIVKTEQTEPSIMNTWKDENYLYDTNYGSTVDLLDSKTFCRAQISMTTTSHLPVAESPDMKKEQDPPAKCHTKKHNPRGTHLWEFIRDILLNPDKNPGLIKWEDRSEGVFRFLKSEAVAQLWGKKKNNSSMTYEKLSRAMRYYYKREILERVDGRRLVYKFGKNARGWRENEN
Particulars: protein: recombinant; tags: N-terminal GST; dsDNA, one strand shown. The procedure, abridged: as §1

Another assay deals with SPI1 (Homo sapiens, UniProt P17947 1-270). Particulars: protein: recombinant; tags: N-terminal GST; dsDNA, one strand shown. The procedure, abridged: as §1
Another assay has as its target SPIB (Homo sapiens, UniProt Q01892 1-262). Particulars: protein: recombinant; tags: N-terminal GST; dsDNA, one strand shown. The procedure, abridged: as §1
The next assay concerns the target T6, ELK3 (Homo sapiens, UniProt P41970 1-407).
T6 sequence: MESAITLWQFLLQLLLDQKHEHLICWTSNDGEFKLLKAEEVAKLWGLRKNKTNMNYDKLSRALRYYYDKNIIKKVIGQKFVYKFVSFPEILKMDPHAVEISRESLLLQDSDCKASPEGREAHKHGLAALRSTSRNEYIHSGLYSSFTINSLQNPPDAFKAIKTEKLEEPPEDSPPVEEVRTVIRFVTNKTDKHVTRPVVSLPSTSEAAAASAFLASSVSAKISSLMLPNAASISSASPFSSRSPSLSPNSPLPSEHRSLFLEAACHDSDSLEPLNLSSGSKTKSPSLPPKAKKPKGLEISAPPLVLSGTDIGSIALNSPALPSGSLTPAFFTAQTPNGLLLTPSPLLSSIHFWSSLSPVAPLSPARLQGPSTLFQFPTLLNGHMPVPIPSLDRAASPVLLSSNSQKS
Particulars: protein: recombinant; tags: N-terminal GST; dsDNA, one strand shown. In short, it runs like this:
as §1

The target of the next assay is T7, FEV (Homo sapiens, UniProt Q99581 1-238).
T7 sequence: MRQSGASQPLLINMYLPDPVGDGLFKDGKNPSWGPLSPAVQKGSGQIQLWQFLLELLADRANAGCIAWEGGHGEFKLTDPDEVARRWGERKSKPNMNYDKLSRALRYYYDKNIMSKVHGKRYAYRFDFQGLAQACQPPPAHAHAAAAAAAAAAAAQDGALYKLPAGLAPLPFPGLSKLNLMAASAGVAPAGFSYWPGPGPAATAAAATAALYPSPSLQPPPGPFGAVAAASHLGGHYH
Particulars: protein: recombinant; tags: N-terminal GST; dsDNA, one strand shown. In short, it runs like this:
as §1

For the next assay, the target named is ETV5 (Homo sapiens, UniProt P41161 1-510). Particulars: protein: recombinant; tags: N-terminal GST; dsDNA, one strand shown. The procedure, abridged: as §1
A further assay deals with HSF1 (Homo sapiens, UniProt Q00613 1-529). Particulars: protein: recombinant; tags: N-terminal GST; chain copies: 3; dsDNA, one strand shown. The procedure, abridged: as §1
A further assay has as its target T8, SPIC (Homo sapiens, UniProt Q8N5J4 1-248).
T8 sequence: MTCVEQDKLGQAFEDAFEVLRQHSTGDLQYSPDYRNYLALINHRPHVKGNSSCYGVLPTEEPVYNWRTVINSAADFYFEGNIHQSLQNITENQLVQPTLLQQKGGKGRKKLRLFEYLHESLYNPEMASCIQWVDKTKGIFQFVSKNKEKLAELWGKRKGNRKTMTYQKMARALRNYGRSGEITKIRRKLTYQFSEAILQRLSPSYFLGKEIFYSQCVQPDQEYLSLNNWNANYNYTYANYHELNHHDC
Particulars: protein: recombinant; tags: N-terminal GST; dsDNA, one strand shown. In short, it runs like this:
as §1

The target in another assay is ELF4 (Homo sapiens, UniProt Q99607 1-663). Particulars: protein: recombinant; tags: N-terminal GST; dsDNA, one strand shown. The procedure, abridged: as §1
Another assay addresses T9, ELK4 (Homo sapiens, UniProt P28324-2 1-405).
T9 sequence: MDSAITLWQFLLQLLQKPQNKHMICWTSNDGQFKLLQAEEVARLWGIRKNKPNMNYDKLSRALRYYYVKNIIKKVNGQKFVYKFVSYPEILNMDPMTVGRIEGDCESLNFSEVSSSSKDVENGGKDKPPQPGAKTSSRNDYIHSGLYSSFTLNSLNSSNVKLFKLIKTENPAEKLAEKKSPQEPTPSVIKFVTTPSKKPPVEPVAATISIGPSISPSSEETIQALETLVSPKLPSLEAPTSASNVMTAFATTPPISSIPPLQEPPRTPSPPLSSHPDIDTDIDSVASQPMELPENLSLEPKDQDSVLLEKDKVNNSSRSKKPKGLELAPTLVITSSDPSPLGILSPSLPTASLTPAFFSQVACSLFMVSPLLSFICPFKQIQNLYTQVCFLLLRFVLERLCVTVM
Particulars: protein: recombinant; tags: N-terminal GST; dsDNA, one strand shown. The procedure, abridged:
as §1

The next assay deals with T10, ETV2 (Homo sapiens, UniProt O00321 1-342).
T10 sequence: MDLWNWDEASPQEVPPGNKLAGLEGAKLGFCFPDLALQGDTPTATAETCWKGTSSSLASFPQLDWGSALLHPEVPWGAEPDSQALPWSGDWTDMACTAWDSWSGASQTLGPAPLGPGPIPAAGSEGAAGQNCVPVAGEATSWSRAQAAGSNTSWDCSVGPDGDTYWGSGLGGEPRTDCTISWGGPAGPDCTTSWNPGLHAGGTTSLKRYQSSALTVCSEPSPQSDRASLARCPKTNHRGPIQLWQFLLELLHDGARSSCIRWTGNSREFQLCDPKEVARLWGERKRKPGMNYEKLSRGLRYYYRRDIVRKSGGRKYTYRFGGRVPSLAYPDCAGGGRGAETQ
Particulars: protein: recombinant; tags: N-terminal GST; dsDNA, one strand shown. In short, it runs like this:
as §1

A further assay deals with T11, ELF3 (Homo sapiens, UniProt P78545 1-371).
T11 sequence: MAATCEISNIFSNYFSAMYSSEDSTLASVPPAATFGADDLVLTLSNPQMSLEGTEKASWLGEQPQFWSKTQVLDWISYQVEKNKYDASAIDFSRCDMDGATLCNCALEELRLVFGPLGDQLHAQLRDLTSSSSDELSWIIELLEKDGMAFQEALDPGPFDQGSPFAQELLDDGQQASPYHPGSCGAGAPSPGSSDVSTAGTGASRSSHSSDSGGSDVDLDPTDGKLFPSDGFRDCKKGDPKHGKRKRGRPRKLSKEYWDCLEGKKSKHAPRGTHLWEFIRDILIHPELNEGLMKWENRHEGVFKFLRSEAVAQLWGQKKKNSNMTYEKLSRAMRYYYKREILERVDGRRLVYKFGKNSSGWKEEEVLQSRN
Particulars: protein: recombinant; tags: N-terminal GST; dsDNA, one strand shown. In short, it runs like this: as §1

Another assay concerns the target CRX (Homo sapiens, UniProt O43186 1-299). Particulars: protein: recombinant; tags: N-terminal GST; dsDNA, one strand shown. In short, it runs like this:
as §1

For a further assay, the target named is ETV1 (Homo sapiens, UniProt P50549 1-477). Particulars: protein: recombinant; tags: N-terminal GST; dsDNA, one strand shown. In short, it runs like this:
as §1

Sequence of HSF1 (Q00613 whole entry): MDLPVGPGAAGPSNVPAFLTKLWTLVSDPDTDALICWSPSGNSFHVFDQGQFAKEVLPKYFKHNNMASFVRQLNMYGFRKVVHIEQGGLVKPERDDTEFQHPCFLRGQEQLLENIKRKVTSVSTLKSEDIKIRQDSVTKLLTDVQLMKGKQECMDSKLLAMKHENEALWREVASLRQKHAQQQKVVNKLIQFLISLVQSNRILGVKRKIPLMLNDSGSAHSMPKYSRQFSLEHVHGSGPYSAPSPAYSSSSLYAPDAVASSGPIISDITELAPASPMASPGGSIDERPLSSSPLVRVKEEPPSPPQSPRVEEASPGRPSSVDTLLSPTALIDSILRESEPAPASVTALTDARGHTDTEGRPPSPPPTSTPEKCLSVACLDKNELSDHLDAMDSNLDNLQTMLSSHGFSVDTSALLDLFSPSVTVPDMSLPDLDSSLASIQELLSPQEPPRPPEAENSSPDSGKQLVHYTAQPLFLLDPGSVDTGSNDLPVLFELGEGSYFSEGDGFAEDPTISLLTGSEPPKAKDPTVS
Sequence of SPIB (Q01892 whole entry): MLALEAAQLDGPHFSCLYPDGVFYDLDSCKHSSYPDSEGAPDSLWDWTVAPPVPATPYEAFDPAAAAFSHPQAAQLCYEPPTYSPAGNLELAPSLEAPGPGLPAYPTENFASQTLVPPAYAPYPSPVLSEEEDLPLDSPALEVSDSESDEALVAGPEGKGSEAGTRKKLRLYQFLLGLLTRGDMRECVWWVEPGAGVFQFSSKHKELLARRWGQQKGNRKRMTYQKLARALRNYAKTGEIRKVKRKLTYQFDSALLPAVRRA
Sequence of ETV1 (P50549 whole entry): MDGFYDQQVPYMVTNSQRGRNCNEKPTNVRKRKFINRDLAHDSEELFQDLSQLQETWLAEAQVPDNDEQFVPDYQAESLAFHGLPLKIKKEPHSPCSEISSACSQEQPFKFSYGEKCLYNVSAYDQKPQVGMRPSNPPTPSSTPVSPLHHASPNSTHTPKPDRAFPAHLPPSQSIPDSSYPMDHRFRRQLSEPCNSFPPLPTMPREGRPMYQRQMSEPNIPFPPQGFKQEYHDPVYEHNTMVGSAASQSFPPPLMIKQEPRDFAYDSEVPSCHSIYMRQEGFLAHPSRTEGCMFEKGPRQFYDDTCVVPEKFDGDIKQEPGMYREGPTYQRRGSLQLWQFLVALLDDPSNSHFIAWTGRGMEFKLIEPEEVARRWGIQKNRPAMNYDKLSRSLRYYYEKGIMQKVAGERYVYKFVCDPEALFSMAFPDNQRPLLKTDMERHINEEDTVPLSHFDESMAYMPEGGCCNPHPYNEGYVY
Sequence of ELF4 (Q99607 whole entry): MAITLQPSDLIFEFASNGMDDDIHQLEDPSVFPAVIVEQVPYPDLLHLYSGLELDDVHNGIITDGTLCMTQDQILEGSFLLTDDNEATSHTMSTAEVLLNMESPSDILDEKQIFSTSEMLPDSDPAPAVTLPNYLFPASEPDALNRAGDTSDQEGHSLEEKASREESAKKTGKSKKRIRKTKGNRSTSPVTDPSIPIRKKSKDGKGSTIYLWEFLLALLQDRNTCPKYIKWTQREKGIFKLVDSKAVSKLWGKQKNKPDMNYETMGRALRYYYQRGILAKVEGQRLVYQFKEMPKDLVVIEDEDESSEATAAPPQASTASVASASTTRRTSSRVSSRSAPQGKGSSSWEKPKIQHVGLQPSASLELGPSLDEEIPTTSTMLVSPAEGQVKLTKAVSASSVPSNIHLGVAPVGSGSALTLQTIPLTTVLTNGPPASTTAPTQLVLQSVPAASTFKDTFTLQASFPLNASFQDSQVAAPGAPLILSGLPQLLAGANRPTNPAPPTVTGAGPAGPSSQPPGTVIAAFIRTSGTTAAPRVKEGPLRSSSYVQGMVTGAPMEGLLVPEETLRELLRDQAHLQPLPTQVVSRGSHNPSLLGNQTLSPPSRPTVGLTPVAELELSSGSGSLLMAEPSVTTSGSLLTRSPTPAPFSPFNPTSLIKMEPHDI
Sequence of CRX (O43186 whole entry): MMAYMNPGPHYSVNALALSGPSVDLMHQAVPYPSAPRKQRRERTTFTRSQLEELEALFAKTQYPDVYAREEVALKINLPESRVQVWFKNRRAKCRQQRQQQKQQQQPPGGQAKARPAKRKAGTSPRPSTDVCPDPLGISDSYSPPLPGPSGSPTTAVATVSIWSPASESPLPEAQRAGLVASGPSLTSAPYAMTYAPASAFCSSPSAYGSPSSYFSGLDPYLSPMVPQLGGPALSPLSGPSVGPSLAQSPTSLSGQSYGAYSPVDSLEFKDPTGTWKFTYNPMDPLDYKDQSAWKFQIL
Sequence of ETV5 (P41161 whole entry): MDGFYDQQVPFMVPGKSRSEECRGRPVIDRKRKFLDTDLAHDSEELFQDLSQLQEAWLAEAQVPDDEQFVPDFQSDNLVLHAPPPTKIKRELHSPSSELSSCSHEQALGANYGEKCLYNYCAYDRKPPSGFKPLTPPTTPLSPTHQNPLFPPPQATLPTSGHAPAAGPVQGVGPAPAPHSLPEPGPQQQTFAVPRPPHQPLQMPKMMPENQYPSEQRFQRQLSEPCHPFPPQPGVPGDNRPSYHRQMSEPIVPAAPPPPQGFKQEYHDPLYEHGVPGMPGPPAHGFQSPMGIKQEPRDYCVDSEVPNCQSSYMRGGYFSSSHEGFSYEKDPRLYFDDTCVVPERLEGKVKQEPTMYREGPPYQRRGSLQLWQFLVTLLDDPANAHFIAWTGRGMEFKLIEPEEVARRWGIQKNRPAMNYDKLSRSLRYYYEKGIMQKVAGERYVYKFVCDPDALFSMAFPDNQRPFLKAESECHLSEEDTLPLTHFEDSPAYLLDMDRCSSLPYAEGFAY
Sequence of ELF1 (P32519 whole entry): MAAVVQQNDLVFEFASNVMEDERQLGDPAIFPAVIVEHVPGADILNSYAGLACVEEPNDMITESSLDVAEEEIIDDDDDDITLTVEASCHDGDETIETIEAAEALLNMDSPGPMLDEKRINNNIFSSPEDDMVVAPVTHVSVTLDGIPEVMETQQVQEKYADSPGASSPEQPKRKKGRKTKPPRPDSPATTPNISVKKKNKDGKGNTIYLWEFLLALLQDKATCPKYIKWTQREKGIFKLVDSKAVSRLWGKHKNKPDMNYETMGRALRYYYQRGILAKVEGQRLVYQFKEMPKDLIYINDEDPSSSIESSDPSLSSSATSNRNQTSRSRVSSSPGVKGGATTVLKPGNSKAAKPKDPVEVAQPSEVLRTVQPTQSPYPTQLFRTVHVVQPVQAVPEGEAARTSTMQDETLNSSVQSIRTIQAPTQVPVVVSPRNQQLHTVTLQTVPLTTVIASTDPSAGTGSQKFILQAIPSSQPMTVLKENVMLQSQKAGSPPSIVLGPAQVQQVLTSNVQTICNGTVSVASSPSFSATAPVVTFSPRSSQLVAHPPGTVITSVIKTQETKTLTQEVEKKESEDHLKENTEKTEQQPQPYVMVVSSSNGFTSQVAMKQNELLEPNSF

As for CACTCT, the binding signal in the assay with FLI1 is 1.27 fold enrichment (6-mer frequency, TF over GST control); in the assay with ELK1, 1.25 fold enrichment (6-mer frequency, TF over GST control); with GABPA it was 1.19 fold enrichment (6-mer frequency, TF over GST control); with ERG, 1.24 fold enrichment (6-mer frequency, TF over GST control); in the assay with ELF1 it was 1.36 fold enrichment (6-mer frequency, TF over GST control); with EHF, 1.38 fold enrichment (6-mer frequency, TF over GST control). Also, the binding signal is 1.34 fold enrichment (6-mer frequency, TF over GST control) with SPI1; 1.23 fold enrichment (6-mer frequency, TF over GST control) with SPIB; 1.34 fold enrichment (6-mer frequency, TF over GST control) with ELK3; 1.24 fold enrichment (6-mer frequency, TF over GST control) with FEV; 1.29 fold enrichment (6-mer frequency, TF over GST control) in the assay with ETV5; 1.24 fold enrichment (6-mer frequency, TF over GST control) with HSF1. Moreover, the binding signal in the assay with SPIC is 1.22 fold enrichment (6-mer frequency, TF over GST control); with ELF4, 1.22 fold enrichment (6-mer frequency, TF over GST control); in the assay with ELK4, 1.58 fold enrichment (6-mer frequency, TF over GST control); with ETV2 it was 1.37 fold enrichment (6-mer frequency, TF over GST control); in the assay with ELF3, 1.4 fold enrichment (6-mer frequency, TF over GST control); with CRX, 1.08 fold enrichment (6-mer frequency, TF over GST control). Also, the binding signal with ETV1 was 1.33 fold enrichment (6-mer frequency, TF over GST control).
